This note sets out measurements from PubChem BioAssay (NCI).

Compounds without any hit were thinned out: in the full panel of roughly 79,000, 15% have a hit. Unmarked numbers belong to inactive results. Calls of active or inactive are those of the source. Cut-off read from the data, not from the text of the source: active = growth inhibition above about 70%; inactive = the rest.

The nature of assay [1]: NCI Yeast Anticancer Drug Screen. Data for the rad50 strain (AID 155).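 Note: 0% = growth of vehicle-only cultures of the same strain.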 As to conditions: S. cerevisiae rad50 strain growth inhibition, stronger effect = higher value. The method in brief: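 DNA repair mutant yeast, compound exposure, growth read-out; inhibition is taken relative to vehicle.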
Assay [2] is described as follows: NCI Yeast Anticancer Drug Screen. Data for the mec2-1 strain (AID 157). As to conditions: S. cerevisiae mec2-1 strain, stronger effect = higher value. The method in brief:
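Yeast mec2-1 mutant treated with compound. Readout: growth inhibition vs vehicle controls.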

Assay [3] is described as follows: NCI Yeast Anticancer Drug Screen. Data for the sgs1 mgt1 strain (AID 161).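 Note: 0% = growth of cultures given vehicle only.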 As to conditions: S. cerevisiae sgs1 mgt1 strain, stronger effect = higher value. The method in brief: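 Genetically altered yeast, compound exposure, growth inhibition relative to vehicle.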
Assay [4] in a line: NCI Yeast Anticancer Drug Screen. Data for the cln2 rad14 strain (AID 165).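 Note: 0% = growth equal to vehicle treated cultures.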 As to conditions: S. cerevisiae cln2 rad14 strain, stronger effect = higher value. The method in brief:
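cln2 rad14 yeast strain; compound exposure; growth inhibition read vs vehicle controls.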

Assay [5] can be described thus: NCI Yeast Anticancer Drug Screen. Data for the bub3 strain (AID 167). As to conditions: S. cerevisiae bub3 mutant strain, stronger effect = higher value. The gist of the method:
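In this screen, a yeast mutant lacking normal mitotic checkpoint function is challenged with compound. Relative growth versus vehicle gives the inhibition value.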

Assay [6] in a line: NCI Yeast Anticancer Drug Screen. Data for the mlh1 rad18 strain (AID 175). As to conditions: S. cerevisiae mlh1 rad18 strain growth inhibition, stronger effect = higher value. The gist of the method:
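Yeast w/ defined DNA-repair lesions; compound exposure; growth vs vehicle controls → % inhibition.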

Where [7] appears, read: at 5.0 µM (retest, dose inferred, filed as 0.5).
Where [8] appears, read: at 50.0 µM (retest, dose inferred, filed as 5.0).

Take `Nc1nnc(-c2cc([N+](=O)[O-])cc([N+](=O)[O-])c2)o1`: the growth inhibition in assay [1] (setting [7]) was -16%; in assay [1] (setting [8]) it was -2%; in assay [1] (at 50.0 µM), 22.8%; in assay [2] (setting [7]), -4%; in assay [2] (setting [8]), -5%; in assay [2] (at 50.0 µM) it was 14.6%. The growth inhibition in assay [3] (setting [7]) is -1%; in assay [3] (setting [8]) it was 14%; in assay [3] (at 50.0 µM) it was 15.1%; in assay [4] (setting [7]) it was 6%; in assay [4] (setting [8]), 20%; in assay [4] (at 50.0 µM) it was -20.2%. In addition, the growth inhibition is 3% in assay [5] (setting [7]); 7% in assay [5] (setting [8]); -19.2% in assay [5] (at 50.0 µM); -21% in assay [6] (setting [7]); 3% in assay [6] (setting [8]); 31.9% in assay [6] (at 50.0 µM).
Take `O=C1NC2(C=Cc3c(ccc4ccccc34)O2)Oc2ccccc21` (configuration not stated): the growth inhibition was -12% in assay [1] (setting [7]); -8% in assay [1] (setting [8]); 44.5% in assay [1] (at 50.0 µM); -16% in assay [2] (setting [7]); -7% in assay [2] (setting [8]); 10% in assay [2] (at 50.0 µM). In addition, the growth inhibition in assay [3] (setting [7]) was 6%; in assay [3] (setting [8]), 11%; in assay [3] (at 50.0 µM) it was 34%; in assay [4] (setting [7]), 31%; in assay [4] (setting [8]), 48%; in assay [4] (at 50.0 µM), 24.4%. In addition, the growth inhibition was 4% in assay [5] (setting [7]); -8% in assay [5] (setting [8]); 7.65% in assay [5] (at 50.0 µM); -3% in assay [6] (setting [7]); 3% in assay [6] (setting [8]); 62% in assay [6] (at 50.0 µM).
For the compound `O=S(=O)(Nc1ccc2ccccc2c1)c1ccccc1`, the growth inhibition was -10% in assay [1] (setting [7]); 98% (active) in assay [1] (setting [8]); 97.7% (active) in assay [1] (at 50.0 µM); -21% in assay [2] (setting [7]); 99% (active) in assay [2] (setting [8]); 98% (active) in assay [2] (at 50.0 µM). Moreover, the growth inhibition in assay [3] (setting [7]) is 2%; in assay [3] (setting [8]), 99% (active); in assay [3] (at 50.0 µM), 97.8% (active); in assay [4] (setting [7]), 7%; in assay [4] (setting [8]), 93% (active); in assay [4] (at 50.0 µM) it was 92.2% (active). Further, the growth inhibition in assay [5] (setting [7]) is -9%; in assay [5] (setting [8]) it was 99% (active); in assay [5] (at 50.0 µM), 97.2% (active); in assay [6] (setting [7]), -18%; in assay [6] (setting [8]) it was 98% (active); in assay [6] (at 50.0 µM), 98% (active).
On to `CC(=O)Oc1cc2c(cc1OC(C)=O)OCC(c1ccccc1)C2` (configuration not stated), for which the growth inhibition in assay [1] (setting [7]) was 2%; in assay [1] (setting [8]) it was 45%; in assay [1] (at 50.0 µM), 69.3%; in assay [2] (setting [7]) it was 5%; in assay [2] (setting [8]), 48%; in assay [2] (at 50.0 µM) it was 56.3%. For the same compound, the growth inhibition in assay [3] (setting [7]) is 4%; in assay [3] (setting [8]), 60%; in assay [3] (at 50.0 µM) it was 76.5% (active); in assay [4] (setting [7]) it was 3%; in assay [4] (setting [8]), 20%; in assay [4] (at 50.0 µM) it was 35.9%. The growth inhibition in assay [5] (setting [7]) was 41%; in assay [5] (setting [8]), 93% (active); in assay [5] (at 50.0 µM) it was 94.8% (active); in assay [6] (setting [7]) it was -10%; in assay [6] (setting [8]), 53%; in assay [6] (at 50.0 µM), 63.4%.
On to `CC(=O)Nc1ccc2c(c1)[nH]c(=O)c1cc(Cl)ccc12`, for which the growth inhibition is 60% in assay [1] (setting [7]); 96% (active) in assay [1] (setting [8]); 82.8% (active) in assay [1] (at 50.0 µM); 18% in assay [2] (setting [7]); 63% in assay [2] (setting [8]); -1.45% in assay [2] (at 50.0 µM). The growth inhibition in assay [3] (setting [7]) was 12%; in assay [3] (setting [8]), 72% (active); in assay [3] (at 50.0 µM), 7.25%; in assay [4] (setting [7]), -20%; in assay [4] (setting [8]), 76% (active); in assay [4] (at 50.0 µM), 0.95%. Moreover, the growth inhibition in assay [5] (setting [7]) is 4%; in assay [5] (setting [8]) it was 7%; in assay [5] (at 50.0 µM), -7.95%; in assay [6] (setting [7]), 29%; in assay [6] (setting [8]) it was 91% (active); in assay [6] (at 50.0 µM), 35.5%.
For the compound `CC(=O)c1csc2c1C(=O)c1scc(C(C)=O)c1C2=O`, the growth inhibition in assay [1] (setting [7]) was 26%; in assay [1] (setting [8]), 48%; in assay [1] (at 50.0 µM) it was 48.5%; in assay [2] (setting [7]), 27%; in assay [2] (setting [8]) it was 49%; in assay [2] (at 50.0 µM), 30.9%. Also, the growth inhibition is 24% in assay [3] (setting [7]); 43% in assay [3] (setting [8]); 90.3% (active) in assay [3] (at 50.0 µM); 14% in assay [4] (setting [7]); 36% in assay [4] (setting [8]); 88.6% (active) in assay [4] (at 50.0 µM). The growth inhibition in assay [5] (setting [7]) was 37%; in assay [5] (setting [8]), 47%; in assay [5] (at 50.0 µM), 90.3% (active); in assay [6] (setting [7]) it was 32%; in assay [6] (setting [8]), 49%; in assay [6] (at 50.0 µM), 87% (active).
For `O=S(=O)(O)c1ccc(O)c2cc(Nc3ccccc3)ccc12`, the growth inhibition in assay [1] (setting [7]) is -3%; in assay [1] (setting [8]), -26%; in assay [1] (at 50.0 µM) it was 44%; in assay [2] (setting [7]), -3%; in assay [2] (setting [8]), -29%; in assay [2] (at 50.0 µM), 20.9%. Further, the growth inhibition in assay [3] (setting [7]) is -4%; in assay [3] (setting [8]), -31%; in assay [3] (at 50.0 µM) it was 26.2%; in assay [4] (setting [7]), 2%; in assay [4] (setting [8]), -37%; in assay [4] (at 50.0 µM) it was -28.6%. The growth inhibition in assay [5] (setting [7]) was 2%; in assay [5] (setting [8]), -25%; in assay [5] (at 50.0 µM), 11.6%; in assay [6] (setting [7]), 3%; in assay [6] (setting [8]) it was -23%; in assay [6] (at 50.0 µM), 25.5%.
For the compound `CSc1nc(SC)c2cnn(Cc3ccccc3)c2n1`, the growth inhibition is -16% in assay [1] (setting [7]); 21% in assay [1] (setting [8]); -7.1% in assay [1] (at 50.0 µM); -1% in assay [2] (setting [7]); -15% in assay [2] (setting [8]); 4.9% in assay [2] (at 50.0 µM). Moreover, the growth inhibition in assay [3] (setting [7]) is -15%; in assay [3] (setting [8]), 25%; in assay [3] (at 50.0 µM), 9.7%; in assay [4] (setting [7]), -11%; in assay [4] (setting [8]), -4%; in assay [4] (at 50.0 µM), 2.35%. Also, the growth inhibition in assay [5] (setting [7]) was -8%; in assay [5] (setting [8]), 18%; in assay [5] (at 50.0 µM), 1.3%; in assay [6] (setting [7]) it was 18%; in assay [6] (setting [8]) it was 7%; in assay [6] (at 50.0 µM), 16.9%.
Turning to `CC(=O)N(c1ccccc1)c1nc2ccccc2s1`, the growth inhibition in assay [1] (setting [7]) is -8%; in assay [1] (setting [8]), 1%; in assay [1] (at 50.0 µM) it was -41.2%; in assay [2] (setting [7]), -4%; in assay [2] (setting [8]), -4%; in assay [2] (at 50.0 µM), -22.9%. Besides, the growth inhibition in assay [3] (setting [7]) was -6%; in assay [3] (setting [8]), -4%; in assay [3] (at 50.0 µM), -22.6%; in assay [4] (setting [7]), -2%; in assay [4] (setting [8]), -6%; in assay [4] (at 50.0 µM), -42.6%. The growth inhibition in assay [5] (setting [7]) is 30%; in assay [5] (setting [8]) it was 59%; in assay [5] (at 50.0 µM), 75.7% (active); in assay [6] (setting [7]), -25%; in assay [6] (setting [8]), -51%; in assay [6] (at 50.0 µM) it was -30.3%.
